Test results: the supplement of paper PMC10981050
Several values for one entry are separate records, joined by “and”; a condition that tells them apart may be missing. Equal values may be shown once. Where a name gives a salt, the structure may show the parent alone.

Tests used:
Experiment in all cases: cell viability relative to vehicle control; higher = less cytotoxic
Settings in all cases: 10 µM
K562 = test system: K562
Outline: (§1)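 CRISPR-edited SRSF2 P95 mutant and isogenic wild-type clones of four leukaemia lines were screened against Selleck bioactive, kinase and epigenetic probe libraries, with identity-inconsistent compounds removed. Compounds were acoustically dispensed into 384-well plates at a single 10 µM dose, with 2000 cells in 50 µL medium per well. After 48 h, supernatant was removed and CellTiter-Glo luminescence was read. Viability was expressed as percent of the on-plate DMSO vehicle control, analysed in Genedata Screener.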

MARIMO = test system: MARIMO
Outline: as §1

MOLM14 = test system: MOLM14
Outline: as §1

OCI-AML2 = test system: OCI-AML2
Outline: as §1

| SMILES | cell viability (K562; SRSF2 genotype: SRSF2 P95H/wt) | cell viability (K562; SRSF2 genotype: SRSF2 wt/wt) [%] | cell viability (MARIMO; SRSF2 genotype: SRSF2 P95H/wt) [%] | cell viability (MARIMO; SRSF2 genotype: SRSF2 wt/wt) [%] | cell viability (MOLM14; SRSF2 genotype: SRSF2 P95H/wt) [%] | cell viability (MOLM14; SRSF2 genotype: SRSF2 wt/wt) [%] | cell viability (OCI-AML2; SRSF2 genotype: P95H/wt) [%] | cell viability (OCI-AML2; SRSF2 genotype: wt/wt) [%] |
| --- | --- | --- | --- | --- | --- | --- | --- | --- |
| O=[N+]([O-])c1ncc[nH]1 [Azomycin (2-Nitroimidazole)] | 102% and 103% | 101 | 101 | 101 | 95.3 | 100 | 97.8 | 96.8 |
| CCN1C[C@]2(COC)CC[C@H](OC)[C@]34C1[C@H]([C@H](OC)[C@H]23)[C@@]1(OC(C)=O)C[C@H](OC)[C@@]2(O)C[C@@H]4[C@@H]1[C@H]2OC(=O)c1ccc(OC)cc1 [Crassicauline A] | 93.2% and 89.8% | 87.5 | 84.4 | 93.3 | 91.8 | 90.6 | 87.7 | 100 |
| CN1c2ccccc2C(NCCCCCCC(=O)O)c2ccc(Cl)cc2S1(=O)=O (stereo not given) [Tianeptine sodium] | 99.4% and 97.1% | 97.6 | 106 | 108 | 107 | 101 | 98.4 | 111 |
| C=C[C@@H]1C2=CCOC(=O)C2=CO[C@H]1O[C@@H]1O[C@H](CO)[C@@H](O)[C@H](O)[C@H]1O [Gentiopicroside] | 97.2% and 95.7% | 96.3 | 94.5 | 99 | 98.5 | 104 | 94 | 108 |
| O=C(O)CNC(=O)c1c(O)c2ccccc2n(Cc2ccccc2)c1=O | 95.1% and 95.2% | 101 | 94.3 | 100 | 99.8 | 101 | 103 | 96.5 |
| Cc1sc2c(c1C)C(c1ccc(Cl)cc1)=N[C@@H](CC(=O)OC(C)(C)C)c1nnc(C)n1-2 | 53.8% and 59.9% | 61.5 | 22.3 | 30.9 | 15.9 | 11.6 | 17.5 | 30.2 |
| Cc1c(N[C@@H](c2nnc(-c3ccc(C#N)cc3)o2)[C@H](C)O)ccc(C#N)c1Cl | 87.6% and 86.2% | 100 | 88.4 | 96.5 | 88.9 | 100 | 100 | 102 |
| CN1[C@@H]2C[C@@H](OC(=O)[C@H](CO)c3ccccc3)C[C@H]1[C@@H]1O[C@@H]12 [Scopolamine hydrobromide] | 97.1% and 95.9% | 99.9 | 101 | 109 | 104 | 100 | 102 | 104 |
| C[C@H]1CC[C@@H]2N(C1)C[C@H]1[C@@H]3C[C@H]4[C@@H](C[C@H](O)[C@H]5C[C@@H](O)CC[C@@]54C)[C@@H]3CC[C@@H]1[C@]2(C)O [Peimine] | 110% and 102% | 95.8 | 97.3 | 104 | 104 | 98.6 | 99.6 | 106 |
| O=c1[nH]c2ccccc2n1CCCN1CCC(n2c(=O)[nH]c3cc(Cl)ccc32)CC1 [Domperidone (Motilium)] | 78.9% and 85.9% | 79.7 | 77.9 | 87.4 | 92.4 | 91.8 | 78.8 | 85.7 |
| CC(C)=CCCC(C)(O)C1CCC2(C)C1C(O)CC1C3(C)CCC(OC4OC(CO)C(O)C(O)C4O)C(C)(C)C3CCC12C [(20R)Ginsenoside Rh2] | 90.5% and 92.8% | 96 | 101 | 102 | 102 | 96 | 98.5 | 106 |
| N#CC(C#N)=NNc1ccc(OC(F)(F)F)cc1 | 16.2% and 15.8% | 19.2 | 31.8 | 28 | 14.5 | 11.2 | 2.85 | 8.68 |
| NC(=O)CN1CCCC1=O [Piracetam] | 96.1% and 103% | 98.7 | 102 | 102 | 99.6 | 105 | 103 | 112 |
| COc1ccc2c(c1)/C(=C/c1cnc[nH]1)C(=O)N2 | 91.8% and 96.2% | 88 | 33.7 | 39.8 | 22.1 | 3.31 | 15.4 | 24.6 |
| COC1=C[C@@H]2[C@@H]3Cc4ccc(OC)c(O)c4[C@]2(CCN3C)CC1=O [Sinomenine hydrochloride] | 104% and 105% | 97.9 | 102 | 101 | 98.5 | 101 | 103 | 109 |
| OC(CNc1ccccc1)Cn1c2ccc(Br)cc2c2cc(Br)ccc21 (stereo not given) | 74.2% and 72.5% | 66.2 | 85.1 | 98.2 | 87.2 | 58.1 | 52.3 | 83.5 |
| Cc1cccc(Cc2c[nH]cn2)c1C [Detomidine HCl] | 96.3% and 104% | 96.5 | 103 | 95.3 | 105 | 106 | 110 | 93.1 |
| C[C@@H]1O[C@@H](O[C@H]2C[C@@H](O)[C@]3(CO)[C@H]4[C@H](O)C[C@]5(C)[C@@H](C6=CC(=O)OC6)CC[C@]5(O)[C@@H]4CC[C@]3(O)C2)[C@H](O)[C@H](O)[C@H]1O [Ouabain] | 10.4% and 12.3% | 12.4 | 10.7 | 4.01 | 3.34 | 0.78 | 0.73 | 2.79 |
| CC(C)c1ccc2c(c1O)CC[C@H]1C3=C(CC[C@]21C)C(=O)OC3 [Triptophenolide] | 70.5% and 80.3% | 79.5 | 70.3 | 62.5 | 99.4 | 92 | 49 | 61.7 |
| Cn1c(CCCC(=O)O)nc2cc(N(CCCl)CCCl)ccc21 [Bendamustine HCL] | 97.2% and 96.8% | 96.3 | 94.5 | 104 | 86.3 | 97.8 | 66.5 | 83 |
